Binding signal data for 88 sequences are collected here from article PMC5836133, “The intracellular immune receptor Rx1 regulates the DNA-binding activity of a Golden2-like transcription factor”.

The full ranking holds about 16,000 sequences; the median of “e-score” is about -0.044, and the highest 2% start at about 0.38. Many of the other results were omitted from the sample, so the highest values are more common in it than they were.

For this experiment, the target named is T1, GST-NbGlk1(82-244) (Nicotiana benthamiana).
T1 chain: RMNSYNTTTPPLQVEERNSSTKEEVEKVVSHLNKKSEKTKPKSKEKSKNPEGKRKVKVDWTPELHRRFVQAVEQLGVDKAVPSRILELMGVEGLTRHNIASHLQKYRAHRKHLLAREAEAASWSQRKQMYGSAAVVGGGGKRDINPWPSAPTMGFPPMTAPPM
Kind of experiment: protein-binding microarray; NbGlk1 is a Golden2-like transcription factor of Nicotiana benthamiana; high values mean tight binding. Particulars: protein: recombinant; tags: GST (pTH6838); dsDNA, one strand shown.
Take AATCCTAT: the binding signal is 0.376 ± 0.0141 E-score.
Take ATCTATCA: the binding signal turned out to be 0.276 ± 0.0314 E-score.
With ATACGAAT, the binding signal came out at 0.352 ± 0.0554 E-score.
Next, ACGAATCT: 0.403 ± 0.0288 E-score.
For the sequence ATATTCTC, the binding signal came to 0.402 ± 0.0347 E-score.
For AATTTTCA, the binding signal was 0.228 ± 0.0322 E-score.
With ACAATCTC, the binding signal turned out to be 0.373 ± 0.047 E-score.
Regarding ATATTTGC, the binding signal stood at 0.338 ± 0.0673 E-score.
For AATCCCCA, the binding signal was 0.346 ± 0.00463 E-score.
Next, AAGGAATC: 0.396 ± 0.0666 E-score; AATCCAAC: 0.348 ± 0.0137 E-score; ATCCGCAG: 0.223 ± 0.00544 E-score.
Turning to AAATCTAC, the binding signal was found to be 0.441 ± 0.0198 E-score.
As to AGTATCCA, the binding signal stood at 0.265 ± 0.00779 E-score.
Next, AATCAGGC: 0.2903 ± 0.0023 E-score; AATCACAT: 0.265 ± 0.0229 E-score; ATACGCAT: 0.204 ± 0.0532 E-score.
For ATTTCATC, the binding signal stood at 0.269 ± 0.0106 E-score.
On to ACAAAATA, for which the binding signal came out at 0.293 ± 0.102 E-score.
Turning to AATCGAGA, the binding signal worked out at 0.293 ± 0.0295 E-score.
For AAATATGA the value was 0.226 ± 0.0549 E-score; for ATAGAAAT, 0.249 ± 0.0207 E-score.
As for ATTCTCGG, the binding signal came to 0.229 ± 0.0773 E-score.
On to AATCTCTA, for which the binding signal came out at 0.3774 ± 0.00278 E-score.
Turning to ATATTGAT, the binding signal amounted to 0.248 ± 0.0795 E-score.
Take ATCTCATA: the binding signal was determined as 0.291 ± 0.0411 E-score.
For the sequence AATCTACG, the binding signal worked out at 0.38 ± 0.0162 E-score.
Turning to AAAAATAT, the binding signal was determined as 0.3 ± 0.0471 E-score.
On to ATTACACA, for which the binding signal turned out to be 0.31 ± 0.0413 E-score.
On to ATCGCCAA, for which the binding signal turned out to be 0.206 ± 0.00895 E-score.
In the case of ACCAGATC, the binding signal worked out at 0.2 ± 0.124 E-score.
With AATCTCAA, the binding signal was determined as 0.421 ± 0.0141 E-score.
As to ACAATCTA, the binding signal is 0.3803 ± 0.00317 E-score.
With AAAATCTT, the binding signal turned out to be 0.447 ± 0.0196 E-score.
Regarding ATATCTCA, the binding signal is 0.3895 ± 0.00167 E-score.
For CAAGAATC the value was 0.3851 ± 0.0038 E-score; for AGTGGATA, 0.257 ± 0.0756 E-score.
For ATCTTAAC, the binding signal turned out to be 0.317 ± 0.00626 E-score.
AATATCGT: the binding signal amounted to 0.322 ± 0.0372 E-score.
ATTTTCGG: the binding signal worked out at 0.237 ± 0.0617 E-score.
Take AATCGCCT: the binding signal was 0.225 ± 0.129 E-score.
With ATCTTATC, the binding signal amounted to 0.288 ± 0.0568 E-score.
In the case of AATCCGGA, the binding signal came to 0.42 ± 0.0333 E-score.
For AAGGATTC, the binding signal stood at 0.3738 ± 0.00237 E-score.
For the sequence ACAAAAAT, the binding signal was determined as 0.238 ± 0.045 E-score.
Turning to CAAATCTC, the binding signal was 0.426 ± 0.0426 E-score.
For the sequence ATCTCTAA, the binding signal came out at 0.216 ± 0.0218 E-score.
Next, AATTTCGT: 0.284 ± 0.0162 E-score; AAGATCGA: 0.225 ± 0.00987 E-score.
With AGCAAGAT, the binding signal was found to be 0.309 ± 0.0213 E-score.
For the sequence ATTGAAAA, the binding signal was 0.214 ± 0.0168 E-score.
AGAATCGC: the binding signal worked out at 0.377 ± 0.00979 E-score.
CAATCGCA: the binding signal is 0.23 ± 0.0233 E-score.
In the case of ACGGGAAT, the binding signal was determined as 0.324 ± 0.00778 E-score.
AATATTCG: the binding signal came to 0.258 ± 0.049 E-score.
Turning to ATTTTCAG, the binding signal is 0.282 ± 0.0614 E-score.
For AACACGAT, the binding signal was 0.237 ± 0.0225 E-score.
Turning to AAGATCCT, the binding signal amounted to 0.339 ± 0.00784 E-score.
Consider AATCGGAT, for which the binding signal came out at 0.357 ± 0.0422 E-score.
Next, AGATACGG: 0.372 ± 0.019 E-score; ACGGGGAT: 0.214 ± 0.115 E-score; AAGATCGC: 0.398 ± 0.00727 E-score.
For CACGAATC, the binding signal is 0.332 ± 0.0173 E-score.
Consider ATGAAAAT, for which the binding signal is 0.321 ± 0.0714 E-score.
Consider ATCCGCAC, for which the binding signal is 0.284 ± 0.0333 E-score.
Next, AGATCTCC: 0.441 ± 0.0151 E-score; ATTTAAAG: 0.222 ± 0.0214 E-score.
Regarding ATAGATAT, the binding signal was found to be 0.394 ± 0.0151 E-score.
On to ATCTTATA, for which the binding signal came to 0.342 ± 0.00345 E-score.
Turning to AATACGAT, the binding signal stood at 0.294 ± 0.0273 E-score.
Regarding CAGATTTC, the binding signal is 0.4864 ± 0.00115 E-score.
For ATCGCGGC the value was 0.208 ± 0.0886 E-score.
Regarding CAAATCAA, the binding signal was 0.228 ± 0.037 E-score.
ACGGATAC: the binding signal worked out at 0.2607 ± 0.00125 E-score.
AGATATAG: the binding signal turned out to be 0.225 ± 0.0489 E-score.
Turning to AATTTTGG, the binding signal worked out at 0.25 ± 0.0182 E-score.
Take ATCCTGGA: the binding signal was 0.296 ± 0.0334 E-score.
Consider ACGGATCT, for which the binding signal was determined as 0.265 ± 0.053 E-score.
For ATATAATC the value was 0.297 ± 0.00596 E-score; for AAGAGATT, 0.4 ± 0.035 E-score; for AAAGCGAT, 0.215 ± 0.0733 E-score.
For the sequence AGATCCAA, the binding signal came out at 0.262 ± 0.127 E-score.
Regarding ATTACGCA, the binding signal is 0.355 ± 0.0219 E-score.
For AATATCTG the value was 0.423 ± 0.0344 E-score; for ATCGGTAA, 0.201 ± 0.0464 E-score.
Next, AAATCATG: 0.332 ± 0.0128 E-score.
ATTGCGAC: the binding signal was found to be 0.346 ± 0.0296 E-score.
Next, AATACGAA: 0.205 ± 0.0658 E-score.
